Giardia killer: kills Giardia lamblia; AID 540267; Giardia lamblia trophozoite viability; 340,000 tested, 0.15% active; activity change, % at 7.66 µM, hits read low; in the data active means activity change below about -80%; inconclusive means between about -30% and that limit;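 further: parasites exposed to compound for two days anaerobically before the ATP read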
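Luminescence from cellular ATP indicates surviving trophozoites (100 cells/well) following 48 hrs anaerobic compound treatment at 37 deg C; signal develops 15-30 min at room temperature.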
TDP1 cell CPT: growth inhibition of DT40 Tdp1-/-;hTDP1 cells with camptothecin (screen for TDP1 inhibitors); AID 686979; 420,000 tested, 12% active; Potency, µM (series often up to 46.2 µM), for inactives: at the top dose activity change, negative = growth inhibition, hits mostly inhibitors; chicken DT40 Tdp1-/-;hTDP1 cells + 20 nM CPT, ATP luminescence, 48 h; further: potency means the concentration at half of the fitted maximal effect; nearly all actives have a fitted effect of over 55% in size
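Chicken DT40 Tdp1-/- cells complemented with human TDP1, 400 cells/well, exposed to compounds plus 20 nM camptothecin for at least 48 h at 37 C; viability read as ATP content by CellTiter-Glo luminescence.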
TDP1 inh: TDP1 (human) enzyme inhibition | recombinant TDP1, AlphaScreen DNA substrate cleavage | Potency, µM (titrated, usually from 130 µM), without a hit: top-dose activity change, negative = inhibition, most hits filed as inhibitors | 350,000 tested, 0.28% active; further: potency means the concentration at half of the fitted maximal effect; nearly all actives have a fitted effect of over 40% in size
Target sequence (Q9NUW8 whole entry, looked up): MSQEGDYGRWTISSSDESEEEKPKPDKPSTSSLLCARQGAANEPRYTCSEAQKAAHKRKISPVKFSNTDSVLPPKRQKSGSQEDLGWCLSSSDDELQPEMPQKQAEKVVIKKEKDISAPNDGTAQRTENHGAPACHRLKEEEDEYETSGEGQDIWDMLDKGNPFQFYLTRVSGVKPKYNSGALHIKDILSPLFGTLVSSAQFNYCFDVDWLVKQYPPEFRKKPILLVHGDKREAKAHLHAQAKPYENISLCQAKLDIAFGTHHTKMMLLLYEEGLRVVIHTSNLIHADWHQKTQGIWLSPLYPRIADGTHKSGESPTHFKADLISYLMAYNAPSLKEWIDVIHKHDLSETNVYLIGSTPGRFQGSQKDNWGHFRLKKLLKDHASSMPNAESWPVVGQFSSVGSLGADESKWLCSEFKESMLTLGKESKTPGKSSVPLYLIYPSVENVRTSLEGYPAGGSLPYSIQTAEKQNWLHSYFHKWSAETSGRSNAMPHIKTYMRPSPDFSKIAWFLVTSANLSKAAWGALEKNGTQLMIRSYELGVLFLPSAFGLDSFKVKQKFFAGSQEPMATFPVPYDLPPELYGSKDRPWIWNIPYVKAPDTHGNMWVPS
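Tdp1 1 nM final; 15 min RT w/ cpd; substrate 15 nM, 5 min; beads 10 ug/ml, 10 min; AlphaScreen read. Neg ctrl: no enzyme.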
TDP1 cell noCPT: qHTS for Inhibitors of human tyrosyl-DNA phosphodiesterase 1 (TDP1): qHTS in cells in absence of CPT; 420,000 tested, 15% active; Potency, µM (titrated, usually from 46.2 µM), without a hit: at the highest dose activity change, negative = growth inhibition, actives largely listed as inhibitors; DT40 Tdp1-/- hTDP1 cells, no CPT, ATP luminescence, 48 h; AID 686978, 2013; further: potency means the concentration at half of the fitted maximal effect; nearly all actives have a fitted effect of over 55% in size
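Luminescent ATP content (CellTiter-Glo) served as the growth readout. Knockout chicken DT40 cells expressing human TDP1 were exposed to compounds without camptothecin for a minimum 48 hr at 37 °C.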
IL1B secr inh: inflammasome signaling inhibition, IL-1 beta readout. THP-1 LPS/ATP IL-1B secretion, AlphaLISA, 16 h; stronger effect = lower value. activity change, % at 57.5 µM. 360,000 tested, 4.7% active; in the data active means activity change below about -50%; inconclusive means mostly about -30% to -49%
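THP-1 cells pretreated 1 hr with compounds (up to 57.5 uM final), then stimulated with LPS (250 ng/mL final) plus ATP (1.25 mM final); secreted IL-1B measured by AlphaLISA after 16 hr, decreased signal indicating inhibition.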
ELG1 repair inh: ELG1-dependent DNA repair inhibition; AID 504467; 330,000 tested, 2.3% active; HEK293T ELG1-luciferase reporter, luminescence, 16 h; DNA damage induced by 5-fluorouridine; Potency, µM (titrated, usually from 46.1 µM), inactives show at the top dose activity change, negative = inhibition, actives largely listed as inhibitors; further: potency means the concentration at half of the fitted maximal effect; nearly all actives have a fitted effect of over 55% in size
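Overnight (16 hr) co-exposure of 2,000 cells/well to 5-fluorouridine and compound at 37 °C preceded detection. Luciferase was quantified via ONE-Glo luminescence; loss of signal denotes inhibition.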
Numbers without * were called inactive; ? = inconclusive; · = not tested or not shown; [ ] = dose if it differs, or a comment. The list is not random: actives were taken first. Their share in the collection is about 19%. Unless noted, the call rests on the fitted dose curve; in most records, active means well fitted curve in the direction sought with a large enough effect; inconclusive means small, poorly fitted or top-dose-only effect, or another doubt; inactive means no such curve, though single readings can be large; an effect the other way counts as inactive or inconclusive. On the % scale 0 is the no-effect control and ±100 the full control effect.

SMILES | Giardia killer | TDP1 cell CPT | TDP1 inh | TDP1 cell noCPT | IL1B secr inh | ELG1 repair inh
O=C(CCCn1c(=O)c2ccccc2n(CC(=O)Nc2cccc(C(F)(F)F)c2)c1=O)NCc1ccc2c(c1)OCO2 | · | -14% | -4% | -9% | · | ·
Cn1nc(-c2ccccc2)c(C(=O)Nc2ccc(Cl)cc2)c1Cl | 3 | -27% | -2% | -4% | 0 | 0%
Cc1cc(C(=O)CN2CCCCC2)c(C)n1-c1ccc(F)cc1 | 7 | -29% | 5% | ? | -26 | ?
COc1ccc(C(=O)CSc2nnc(CN3CCCCC3)n2-c2ccc(F)cc2)cc1OC | 7 | -15% | 1% | ? | -7 | 0%
CCOc1ccccc1NC(=O)CSc1nc2c(oc3ccccc32)c(=O)n1C(C)C | · | -3% | 2% | -13% | · | ·
CCOC(=O)N1CCC(n2c(SCC(=O)c3ccccc3)nc3ccsc3c2=O)CC1 | -5 | 2.6µM* | -3% | 2.9µM* | -16 | ?
COc1ccc(OC)c(S(=O)(=O)Nc2cccc(O)c2)c1 | -12 | -2% | · | -5% | 10 | ·
O=C(Nc1cnn(C23CC4CC(CC(C4)C2)C3)c1)c1cc(-c2ccccc2)on1 | -5 | 23µM* | 7% | 21µM* | -16 | -13%
CC(=O)N1CCc2cc(S(=O)(=O)C(C)CC(=O)Nc3ccc(OC(F)(F)F)cc3)ccc21 (stereo unspecified) | -9 | 21µM* | 3% | ? | 20 | -3%
COc1cc(N=Nc2c(O)c3ccccc3[nH]c2=O)c(OC)cc1N=Nc1ccccc1 | 5 | ? | 9% | 13µM* | 24 | 5%
COC(=O)c1cc(=O)n(CCc2ccc(OC)c(OC)c2)c(=Nc2ccc(F)c(Cl)c2)s1 | -26 | ? | 7% | ? | -104* | 15µM*
COc1ccccc1CNC(=O)C1CCC(=O)N(CCCc2ccccc2)C1 (stereo unspecified) | -12 | ? | 3% | -10% | 12 | 1%
C=C1C(=O)OC2C[C@@]3(C)CCCC(=C)[C@@H]3CC12 (stereo partly specified) | · | 27µM* | · | 24µM* | · | ·
COc1cccc(CN(C)C(=O)Cc2ccc(OC)c(S(=O)(=O)N3CCOCC3)c2)c1 | -6 | -19% | · | -30% | -6 | ?
O=C1NC2(C=Cc3c(ccc4ccccc34)O2)Oc2ccccc21 (stereo unspecified) | 16 | 23µM* | -1% | 23µM* | -5 | ?
Cc1ccc(-n2c(C)cc(/C=C(\C#N)C(=O)Nc3ccc(C)c(C)c3)c2C)cc1 | · | -28% | 1% | ? | · | ·
COc1ccc(NS(=O)(=O)c2ccc3[nH]c4c(c3c2)CCCCCC4)cc1 | · | ? | 7% | ? | · | ·
COc1ccc(CNC(=O)C2Cc3c(-c4ccccc4)ccnc3O2)cc1OC (stereo unspecified) | · | ? | · | ? | -12 | ·
CCN1CCOC(=O)C1CC(=O)Nc1ccc(C)c(Cl)c1 (stereo unspecified) | · | 7.3µM* | 2% | 5.8µM* | · | ·
CCCCOc1ccc(CNn2c(C)nc3ccccc3c2=O)cc1 | 6 | ? | 8% | 23µM* | -4 | ?
COC(=O)[C@H](NC(=O)c1cc(-c2ccccc2)nc2ccccc12)c1ccccc1 | 3 | ? | 11%[56.1 µM] | -25% | -23 | ·
C[C@H](CO)N1C[C@H](C)[C@@H](CN(C)Cc2ccc(-c3ccccc3)cc2)Oc2c(NC(=O)Nc3ccc(C(F)(F)F)cc3)cccc2C1=O | 23 | 8.2µM* | -12% | ? | 23 | -13%
Cc1ccc2[nH]c(=O)c3cc(C(=O)N4CCN(c5ccccc5)CC4)sc3c2c1 | · | -16% | 0% | ? | · | ·
CCOC(=O)c1cc(NC(=O)c2ccccc2)c(=O)n2c1oc1ccc(Cl)cc12 | · | -23% | 0% | ? | · | ·
O=C(NC1CCCCC1)C(c1ccnc2ccccc12)N1CCOCC1 (stereo unspecified) | · | -27% | · | -16% | 0 | ·
SMILES | Giardia killer | TDP1 cell CPT | TDP1 inh | TDP1 cell noCPT | IL1B secr inh | ELG1 repair inh
O=C(C=Cc1ccco1)c1ccc2ccccc2c1 | 22 | ? | · | ? | -65* | ·
C[C@H]1COC(=O)[C@H](Cc2ccc(F)cc2)CC/C=C/C[C@@H](CC(=O)N[C@@H](CO)Cc2ccccc2)C(=O)N1 | -4 | 12µM* | 1% | 16µM* | -1 | 0%
COC(=O)C[C@H](NC(=O)[C@H](C)NC(=O)[C@@H](NC(=O)OCc1ccccc1)C(C)C)C(=O)CF | · | -2% | 9% | 10% | · | ·
CC(O)CNCCCOc1cccc(Oc2ccccc2)c1 (stereo unspecified) | -7 | 16µM* | · | 16µM* | -56* | 10%
CCCN1CCCc2cc(CN)ccc21 | 3 | 9.2µM* | 3% | 18µM* | 47 | ?
Cc1ccc(Nc2nc3ccccc3o2)cc1F | -27 | 8.2µM* | -2% | 10µM* | 35 | ?
CCOc1ccc(-c2csc3ncnc(Nc4cccc(O)c4)c23)cc1 | · | ? | 1% | ? | · | ·
CCC(CO)Oc1cc(NCc2ccccc2F)c2ncn(C(C)C)c2c1 (stereo unspecified) | -9 | 21µM* | 8% | 16µM* | 30 | ?
COc1ccc(S(=O)(=O)N2CCN(c3ccc4nnc(-c5ccc(F)cc5)n4n3)CC2)cc1 | 6 | 12µM* | 5% | 15µM* | -9 | 18µM*
CCCCc1ccc(NC(=O)CSc2nc(=O)n(CCN(CC)CC)c3c2CCC3)cc1 | -7 | ? | · | ? | -80* | -17%

Bioassay records (PubChem BioAssay)
